Calls of active or inactive are those of the source. How the source made its calls: active means hit-call score of the fitted dose curve at least 0.9, where 1 is the maximum; inactive means score below 0.9.
Assays:
[1] = read-out: Matrix Metallopeptidase 1 (MMP1), MMP1 (gene 4312); assay: BSK_BE3C_MMP1: BioMAP Diversity Plus: BE3C Assay for Matrix Metallopeptidase 1 (MMP1) Biomarker Activity (AID 2283024); conditions: primary human bronchial epithelial cells; actives raise or lower the signal
In short: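 In this multiplexed primary-cell system, human bronchial epithelium received chemicals for 24 h before an ELISA for MMP1. Values reflect bidirectional fits normalised to the DMSO baseline.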

[2] = BSK_3C_Vis: BioMAP Diversity Plus: 3C Assay for Morphology Visualization (AID 2283025); conditions: primary human endothelial cells (HUVEC);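 further: fitted both ways so gain or loss versus DMSO counts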;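 on AC50: light microscopy image of cell morphology used as background control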
In short: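 Light-microscopy morphology readout, 24 h exposure, human primary umbilical vein endothelium; analysed relative to DMSO with bidirectional fitting.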

[3] = read-out: Pselectin, SELP (gene 6403); assay: BSK_4H_Pselectin: BioMAP Diversity Plus: 4H Assay for Pselectin Biomarker Activity (AID 2283026); conditions: primary human endothelial cells (HUVEC); actives raise or lower the signal
In short: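 Bidirectional fits against DMSO gave the endpoint. Cells: primary human umbilical vein endothelium, chemical-treated for 24 h before ELISA detection of P-selectin.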

[4] = BSK_4H_SRB: Viability Assessment in the BioMAP Diversity Plus: 4H Assay (AID 2283027); conditions: primary human endothelial cells (HUVEC);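 further: cells exposed to compound for 24 h before staining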;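 on AC50: curves fitted both ways versus DMSO so AC50 may be loss or gain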
In short: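 Cytotoxicity readout: sulforhodamine B (0.1%) staining of total protein after 10% TCA fixation, measured at 560 nm in human umbilical vein endothelium at 24 h. DMSO set the baseline; fitting was bidirectional.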

[5] = BSK_BE3C_SRB: Viability Assessment in the BioMAP Diversity Plus: BE3C Assay (AID 2283028); conditions: primary human bronchial epithelial cells
In short: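 Cytotoxicity read-out: SRB (0.1%) staining of TCA-fixed (10%) human lung bronchial epithelial cells, absorbance 560 nm, 24 h post-dosing. Curves fitted both directions relative to DMSO.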

[6] = read-out: Thrombomodulin, THBD (gene 7056); assay: BSK_3C_Thrombomodulin: BioMAP Diversity Plus: 3C Assay for Thrombomodulin Biomarker Activity (AID 2283029); conditions: primary human endothelial cells (HUVEC); actives raise or lower the signal
In short: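 In a multiplexed primary-cell system, human umbilical vein endothelium received chemical and was assayed 24 h later for thrombomodulin by ELISA. Parallel cultures were SRB-stained (0.1% SRB after 10% TCA fixation, read at 560 nm) to flag cytotoxicity.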

[7] = read-out: Urokinase-type plasminogen activator receptor (uPAR), PLAUR (gene 5329); assay: BSK_4H_uPAR: BioMAP Diversity Plus: 4H Assay for Urokinase-type plasminogen activator receptor (uPAR) Biomarker Activity (AID 2283030); conditions: primary human endothelial cells (HUVEC); actives raise or lower the signal
In short: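 uPAR level read by ELISA on HUVEC cultures (BioMAP 4H) 24 h post-dosing, analyzed for gain or loss relative to DMSO. Parallel SRB staining assessed overt cytotoxicity.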

[8] = read-out: Vascular endothelial growth factor receptor 2 (Homo sapiens) (UniProt P35968); assay: BSK_4H_VEGFRII: BioMAP Diversity Plus: 4H Assay for Vascular endothelial growth factor receptor 2 (VEGFR2) Biomarker Activity (AID 2283031); conditions: primary human endothelial cells (HUVEC); actives raise or lower the signal
In short: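 Measured by ELISA after 24 h of compound treatment: VEGFR2 on primary human umbilical vein endothelial cells, fitted in both directions relative to DMSO. Parallel cultures received SRB staining (560 nm) for overt cytotoxicity.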

[9] = read-out: Human Leukocyte Antigen - DR isotype (HLADR), HLA-DRA (gene 3122); assay: BSK_BE3C_HLADR: BioMAP Diversity Plus: BE3C Assay for Human Leukocyte Antigen - DR isotype (HLADR) Biomarker Activity (AID 2283032); conditions: primary human bronchial epithelial cells; actives raise or lower the signal
In short: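 BioMAP BE3C format: human bronchial epithelium, 24 h compound treatment, ELISA detection of HLA-DR, with bidirectional analysis relative to DMSO.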

[10] = read-out: Vascular cell adhesion molecule 1 (VCAM1), VCAM1 (gene 7412); assay: BSK_4H_VCAM1: BioMAP Diversity Plus: 4H Assay for Vascular cell adhesion molecule 1 (VCAM1) Biomarker Activity (AID 2283033); conditions: primary human endothelial cells (HUVEC); actives raise or lower the signal;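 further: cell-surface VCAM-1 protein measured by ELISA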
In short: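 In this human endothelial (HUVEC) system, biomarker ELISA was run 24 h after compound addition, and total protein in parallel wells was assessed by SRB at 560 nm; DMSO served as negative control.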

[11] = read-out: Interferon-gamma inducible Protein 10 (IP10), CXCL10 (gene 3627); assay: BSK_BE3C_IP10: BioMAP Diversity Plus: BE3C Assay for Interferon-gamma inducible Protein 10 (IP10) Biomarker Activity (AID 2283034); conditions: primary human bronchial epithelial cells; actives raise or lower the signal
In short: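 BE3C cells (human bronchial epithelial, primary); 24 h exposure; ELISA for IP-10; DMSO-referenced bidirectional fit.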

[12] = read-out: Monokine induced gamma interferon (MIG), CXCL9 (gene 4283); assay: BSK_BE3C_MIG: BioMAP Diversity Plus: BE3C Assay for Monokine induced gamma interferon (MIG) Biomarker Activity (AID 2283035); conditions: primary human bronchial epithelial cells; actives raise or lower the signal;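 further: MIG protein measured by ELISA in BE3C cultures after 24 h of dosing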
In short: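 hu bronchial epithelial 1° cells, 24 h cpd; MIG by ELISA; bidirectional fit, DMSO = baseline.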

[13] = read-out: Transforming growth factor beta 1 (TGFb1), TGFB1 (gene 7040); assay: BSK_BE3C_TGFb1: BioMAP Diversity Plus: BE3C Assay for Transforming growth factor beta 1 (TGFb1) Biomarker Activity (AID 2283036;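 further: TGF-b1 protein level measured by ELISA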); conditions: primary human bronchial epithelial cells; actives raise or lower the signal
In short: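 TGF-b1 measured via ELISA, 24 h after chemical dosing of human bronchial epithelial cells (BE3C). Overt cytotoxicity assessed in parallel by SRB (0.1%, TCA-fixed, 560 nm); analysis bidirectional relative to DMSO.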

[14] = read-out: Plasminogen activator inhibitor-1 (PAI1), SERPINE1 (gene 5054); assay: BSK_BE3C_PAI1: BioMAP Diversity Plus: BE3C Assay for Plasminogen activator inhibitor-1 (PAI1) Biomarker Activity (AID 2283037); conditions: primary human bronchial epithelial cells; actives raise or lower the signal
In short: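 In this multiplexed primary-cell system, bronchial epithelial cells receive test chemical and are sampled at 24 h. PAI-1 is read by ELISA, with DMSO serving as negative control for bidirectional fitting.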

[15] = read-out: urokinase plasminogen activator (uPA), PLAU (gene 5328); assay: BSK_BE3C_uPA: BioMAP Diversity Plus: BE3C Assay for urokinase plasminogen activator (uPA) Biomarker Activity (AID 2283038); conditions: primary human bronchial epithelial cells; actives raise or lower the signal;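 further: uPA protein level quantified by ELISA in cell cultures; uPA read one day after compound addition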
In short: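 ELISA for uPA on human primary bronchial epithelial cultures 24 h post-treatment, gain or loss against DMSO. Parallel SRB staining (0.1% after 10% TCA fixation, 560 nm) assessed overt cytotoxicity.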

[16] = read-out: Urokinase-type plasminogen activator receptor (uPAR), PLAUR (gene 5329); assay: BSK_BE3C_uPAR: BioMAP Diversity Plus: BE3C Assay for Urokinase-type plasminogen activator receptor (uPAR) Biomarker Activity (AID 2283039); conditions: primary human bronchial epithelial cells; actives raise or lower the signal;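 further: uPAR protein level measured by ELISA on the cells; cells exposed to compound for one day before measurement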
In short: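 Chemically treated human bronchial epithelial cells (lung primary) are assayed for uPAR by ELISA after 24 h, with data fitted in both directions using DMSO as negative control.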

[17] = read-out: Interleukin-6 (IL6), IL6 (gene 3569); assay: BSK_CASM3C_IL6: BioMAP Diversity Plus: CASM3C Assay for Interleukin-6 (IL6) Biomarker Activity for (AID 2283040); conditions: primary human coronary artery smooth muscle cells; actives raise or lower the signal
[18] = read-out: Tissue plasminogen activator (tPA), PLAT (gene 5327); assay: BSK_BE3C_tPA: BioMAP Diversity Plus: BE3C Assay for Tissue plasminogen activator (tPA) Biomarker Activity (AID 2283041); conditions: primary human bronchial epithelial cells; actives raise or lower the signal;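 on outcome: tPA level quantified by ELISA one day after compound addition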
In short: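 Using human lung primary bronchial epithelial cells, tPA was measured by ELISA 24 h after dosing; data fitted relative to DMSO.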

[19] = read-out: Interleukin-8 (IL8), CXCL8 (gene 3576); assay: BSK_CASM3C_IL8: BioMAP Diversity Plus: CASM3C Assay for Interleukin-8 (IL8) Biomarker Activity (AID 2283042); conditions: primary human coronary artery smooth muscle cells; actives raise or lower the signal;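 further: IL-8 protein level quantified by ELISA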
[20] = read-out: Human Leukocyte Antigen - DR isotype (HLADR), HLA-DRA (gene 3122); assay: BSK_CASM3C_HLADR: BioMAP Diversity Plus: CASM3C Assay for Human Leukocyte Antigen - DR isotype (HLADR) Biomarker Activity (AID 2283043); conditions: primary human coronary artery smooth muscle cells; actives raise or lower the signal;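 further: cell-surface HLA-DR protein level quantified by ELISA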

COC(=O)Nc1nc2ccccc2[nH]1
outcome [1]: inactive | AC50 [2]: 9.8 µM (active) | outcome [3]: inactive | AC50 [4]: 14.5 µM (active) | outcome [5]: inactive | outcome [6]: inactive | AC50 [7]: 8.56 µM (active) | outcome [8]: inactive | outcome [9]: inactive | outcome [10]: inactive | outcome [11]: inactive | outcome [12]: inactive | outcome [13]: inactive | outcome [14]: inactive | outcome [15]: inactive | outcome [16]: inactive | outcome [17]: inactive | outcome [18]: inactive | outcome [19]: inactive | AC50 [20]: 5.43 µM (active)

C[C@]12C=CC3=C4CCC(=O)C=C4CC[C@H]3[C@@H]1CC[C@@H]2O
AC50 [1]: 10.2 µM (active) | AC50 [2]: 7.2 µM (active) | outcome [3]: inactive | outcome [4]: inactive | outcome [5]: inactive | outcome [6]: inactive | AC50 [7]: 16 µM (active) | outcome [8]: inactive | outcome [9]: inactive | outcome [10]: inactive | AC50 [11]: 29.2 µM (active) | outcome [12]: inactive | outcome [13]: inactive | outcome [14]: inactive | outcome [15]: inactive | outcome [16]: inactive | AC50 [17]: 13 µM (active) | AC50 [18]: 3.97 µM (active) | outcome [19]: inactive | outcome [20]: inactive

Nc1ccc(Cc2ccc(N)cc2)cc1
outcome [1]: inactive | outcome [2]: inactive | outcome [3]: inactive | outcome [4]: inactive | outcome [5]: inactive | outcome [6]: inactive | outcome [7]: inactive | outcome [8]: inactive | outcome [9]: inactive | outcome [10]: inactive | outcome [11]: inactive | outcome [12]: inactive | outcome [14]: inactive | outcome [15]: inactive | outcome [16]: inactive | outcome [17]: inactive | outcome [18]: inactive | outcome [19]: inactive | outcome [20]: inactive

— PubChem BioAssay (EPA / NIEHS)
